This is an account of results in PubChem BioAssay (NCI).

Several values for one entry are separate records, joined by “and”; a condition that tells them apart may be missing. Equal entries are not always repeated. About 79,000 compounds went through this panel and 15% of them were active in at least one assay; those are over-represented in the sample as a whole. Where a structure was tested more than once in an assay, its records may differ in their call. Activity calls are given as the source filed them. Rule as the data show it: active = growth inhibition above about 70%; inactive = the rest.

Assay [1] is described as follows: NCI Yeast Anticancer Drug Screen. Data for the rad50 strain (AID 155).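 Also: 0% = growth of vehicle-only cultures of the same strain.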 To be noted: S. cerevisiae rad50 strain growth inhibition, stronger effect = higher value. In outline: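 Genetically altered yeast (DNA repair pathway); compound treatment; growth inhibition vs vehicle ctrl.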
The nature of assay [2]: NCI Yeast Anticancer Drug Screen. Data for the mec2-1 strain (AID 157). To be noted: S. cerevisiae mec2-1 strain, stronger effect = higher value. In outline:
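Compounds were applied to mec2-1 yeast cells. Their growth was then compared with that of vehicle-treated cultures to give growth inhibition.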

Assay [3] in a line: NCI Yeast Anticancer Drug Screen. Data for the sgs1 mgt1 strain (AID 161).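 Also: 0% = growth of cultures given vehicle only.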 Conditions: S. cerevisiae sgs1 mgt1 strain, stronger effect = higher value. The method, boiled down: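 This yeast growth screen uses a strain with defined DNA-repair lesions; compound-treated growth is compared with vehicle-treated growth.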
Assay [4] can be described thus: NCI Yeast Anticancer Drug Screen. Data for the cln2 rad14 strain (AID 165).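 Also: 0% = growth equal to vehicle treated cultures.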 To be noted: S. cerevisiae cln2 rad14 strain, stronger effect = higher value. In outline:
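Strain: cln2 rad14 yeast, altered in cell cycle control and DNA damage repair. Read-out: growth inhibition vs vehicle.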

Assay [5] in a line: NCI Yeast Anticancer Drug Screen. Data for the bub3 strain (AID 167). To be noted: S. cerevisiae bub3 mutant strain, stronger effect = higher value. The method, boiled down:
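Yeast carrying a defined mutation is treated with each compound, and growth is compared with that of vehicle-exposed cells to give inhibition.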

Assay [6] can be described thus: NCI Yeast Anticancer Drug Screen. Data for the mlh1 rad18 strain (AID 175). Conditions: S. cerevisiae mlh1 rad18 strain growth inhibition, stronger effect = higher value. The method, boiled down:
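A repair-deficient yeast strain is exposed to test compound, and growth is scored relative to vehicle-treated controls.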

Where [7] appears, read: at 5.0 µM (retest, dose inferred, filed as 0.5).
[8] abbreviates: at 50.0 µM (retest, dose inferred, filed as 5.0).

In the case of `CCN(CC)CCNc1n[n+]([O-])c2cc([N+](=O)[O-])ccc2[n+]1[O-]`, the growth inhibition in assay [1] (setting [7]) is 31% (inactive); in assay [1] (setting [8]) it was 88% (active); in assay [1] (at 50.0 µM), 80.5% (active) and 79% (active); in assay [2] (setting [7]), 5% (inactive); in assay [2] (setting [8]), 48% (inactive); in assay [2] (at 50.0 µM), 58.8% (inactive) and 52.6% (inactive). Further, the growth inhibition in assay [3] (setting [7]) is 16% (inactive); in assay [3] (setting [8]), 76% (active); in assay [3] (at 50.0 µM), 73.5% (active) and 71% (active); in assay [4] (setting [7]) it was 32% (inactive); in assay [4] (setting [8]) it was 63% (inactive); in assay [4] (at 50.0 µM), 48% (inactive) and 41% (inactive). Also, the growth inhibition in assay [5] (setting [7]) was -7% (inactive); in assay [5] (setting [8]), 67% (inactive); in assay [5] (at 50.0 µM) it was 43.7% (inactive) and 45.1% (inactive); in assay [6] (setting [7]) it was 24% (inactive); in assay [6] (setting [8]), 85% (active); in assay [6] (at 50.0 µM), 79.3% (active) and 80.5% (active).
Take `C[Si]1(C)CN(CCN)C[Si](C)(C)O1`: the growth inhibition in assay [1] (setting [7]) was 3% (inactive); in assay [1] (setting [8]), 2% (inactive); in assay [1] (at 50.0 µM) it was -3.85% (inactive) and 55.5% (inactive); in assay [2] (setting [7]), 1% (inactive); in assay [2] (setting [8]), 9% (inactive); in assay [2] (at 50.0 µM), 4.25% (inactive) and 49.5% (inactive). Also, the growth inhibition is 2% (inactive) in assay [3] (setting [7]); 0% (inactive) in assay [3] (setting [8]); -15.4% (inactive) and 76.5% (active) in assay [3] (at 50.0 µM); 2% (inactive) in assay [4] (setting [7]); -3% (inactive) in assay [4] (setting [8]); -20.3% (inactive) and 45% (inactive) in assay [4] (at 50.0 µM). Also, the growth inhibition in assay [5] (setting [7]) is -2% (inactive); in assay [5] (setting [8]) it was -4% (inactive); in assay [5] (at 50.0 µM) it was -3.65% (inactive) and 68.4% (inactive); in assay [6] (setting [7]) it was 0% (inactive); in assay [6] (setting [8]) it was -2% (inactive); in assay [6] (at 50.0 µM), -1.3% (inactive) and 62.6% (inactive).
For the molecule `CN(C)CCNC(=O)Cc1cc(O)c2c(c1O)C(=O)c1ccccc1C2=O`, the growth inhibition in assay [1] (setting [7]) was 6% (inactive); in assay [1] (setting [8]), 42% (inactive); in assay [1] (at 50.0 µM), 75.3% (active); in assay [2] (setting [7]), 6% (inactive); in assay [2] (setting [8]), 16% (inactive); in assay [2] (at 50.0 µM), 23% (inactive). Further, the growth inhibition in assay [3] (setting [7]) is 4% (inactive); in assay [3] (setting [8]) it was 28% (inactive); in assay [3] (at 50.0 µM), 81.3% (active); in assay [4] (setting [7]) it was -7% (inactive); in assay [4] (setting [8]), 12% (inactive); in assay [4] (at 50.0 µM) it was 54.7% (inactive). The growth inhibition is 0% (inactive) in assay [5] (setting [7]); 16% (inactive) in assay [5] (setting [8]); 16% (inactive) in assay [5] (at 50.0 µM); 4% (inactive) in assay [6] (setting [7]); 10% (inactive) in assay [6] (setting [8]); 82.1% (active) in assay [6] (at 50.0 µM).
As for `CCCCCCC(CCCCCCCCCCC(=O)OCC(CC)CC)OC(=O)CC` (stereo not given), the growth inhibition in assay [1] (setting [7]) was -4% (inactive); in assay [1] (setting [8]) it was -4% (inactive); in assay [1] (at 50.0 µM), 21.2% (inactive); in assay [2] (setting [7]), -3% (inactive); in assay [2] (setting [8]) it was -6% (inactive); in assay [2] (at 50.0 µM), 7.9% (inactive). Besides, the growth inhibition in assay [3] (setting [7]) is -4% (inactive); in assay [3] (setting [8]), -23% (inactive); in assay [3] (at 50.0 µM) it was 7.4% (inactive); in assay [4] (setting [7]), -2% (inactive); in assay [4] (setting [8]) it was -13% (inactive); in assay [4] (at 50.0 µM) it was 21.4% (inactive). Also, the growth inhibition in assay [5] (setting [7]) is -3% (inactive); in assay [5] (setting [8]), -5% (inactive); in assay [5] (at 50.0 µM), -6.9% (inactive); in assay [6] (setting [7]), -3% (inactive); in assay [6] (setting [8]), -6% (inactive); in assay [6] (at 50.0 µM) it was 39.5% (inactive).
`CCOC(=O)c1c(CN2CCNCC2)nc2ccc(Cl)cc2c1-c1ccccc1`: the growth inhibition in assay [1] (setting [7]) was 30% (inactive); in assay [1] (setting [8]), 30% (inactive); in assay [1] (at 50.0 µM), 29.4% (inactive); in assay [2] (setting [7]) it was 35% (inactive); in assay [2] (setting [8]), 35% (inactive); in assay [2] (at 50.0 µM) it was 14.2% (inactive). Further, the growth inhibition in assay [3] (setting [7]) was 26% (inactive); in assay [3] (setting [8]), 26% (inactive); in assay [3] (at 50.0 µM) it was 68% (inactive); in assay [4] (setting [7]), 23% (inactive); in assay [4] (setting [8]), 23% (inactive); in assay [4] (at 50.0 µM), 41.1% (inactive). The growth inhibition was 29% (inactive) in assay [5] (setting [7]); 29% (inactive) in assay [5] (setting [8]); 27.6% (inactive) in assay [5] (at 50.0 µM); 32% (inactive) in assay [6] (setting [7]); 32% (inactive) in assay [6] (setting [8]); 39.5% (inactive) in assay [6] (at 50.0 µM).
